Compound activity deposited in PubChem by National Center for Advancing Translational Sciences (NCATS).
Pf growth 96h: P. falciparum growth inhibition at 96 hours; Potency, µM (doses to about 28.7 µM), inactives show at the highest dose activity change, negative = inhibition, hits mostly inhibitors; actives 6.9% (n = 320,000); AID 504834; P. falciparum luciferase reporter growth, 96 h; note: potency is the fitted concentration of half-maximal effect; % is set by controls: 0 for no effect and ±100 for the full control effect
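Parasite growth measured via integrated firefly luciferase reporter in P. falciparum. Infected erythrocytes at 2% hematocrit, 0.05% parasitemia final were treated 96 hours at 37 C under 5% CO2, and luminescence was read.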
Pf growth 48h: inhibits P. falciparum growth in the first generation, 48 h. P. falciparum luciferase growth in erythrocytes, 48 h. Potency, µM (series often up to 28.7 µM), inactives show top-dose activity change, negative = inhibition, hits mostly inhibitors. actives 5.9% (n = 310,000). AID 504832; note: potency is the fitted concentration of half-maximal effect; % is set by controls: 0 for no effect and ±100 for the full control effect
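Luminescence readout; reporter = integrated firefly luciferase in P. falciparum. RBC culture at 2% hematocrit, 0.1% parasitemia final, 37 C/5% CO2; decreased signal taken as growth inhibition.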
SARS PLP yeast: blocks SARS-CoV papain-like protease in a yeast assay; S. cerevisiae expressing SARS-CoV PLpro, growth rescue; Potency, µM (top dose mostly 32.9 µM), inactives show at the highest dose activity, positive = growth rescue, hits mostly activators; actives 0.19% (n = 330,000); AID 485353; calls by dose curve; note: potency is the fitted concentration of half-maximal effect; 0% is about no effect; nearly all actives have a fitted effect of over 55% in size
NS1 inh: inhibitors of influenza NS1 protein function; Potency, µM (top dose mostly 46.1 µM), without a hit: at the highest dose activity, positive = more growth; actives 0.4% (n = 270,000); AID 2326; calls by dose curve; note: potency is the fitted concentration of half-maximal effect; actives are rising curves; nearly all actives have a fitted effect of over 50% in size
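Compounds were scored for reversing the slow growth caused by influenza A NS1 in S. cerevisiae, measured by optical density at 600 nm. Assay medium contained 2% galactose at pH 6.0; NS1-free yeast of the same strain were the positive control.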
CHX counter: counter-screen for Shiga toxin inhibitors: cycloheximide protein synthesis inhibition; cell reporter, cycloheximide protein synthesis inhibition counterscreen; max response, %; actives 12% (n = 300,000); AID 2314; in the data active = max response mostly above about 13%, no sharp cut-off; inactive = mostly below about 14%; note: read at 38.3 µM for the half of the compounds with a filed dose; 0% is about no effect
Shiga inhibitor: Shiga toxin inhibition; inhibition, % at 38.7 µM; Vero cells, Shiga toxin protein synthesis inhibition reporter; actives 9.2% (n = 290,000); in the data active = inhibition mostly above about 28%, no sharp cut-off; inactive = mostly below about 43%; note: 0% is about no effect
The depositor's hits bear a star; i = inactive; u = inconclusive; x = no result given; + = active, no number. Sampled rows, rich in hits. Any-hit rate of the full collection: about 21%. Unless noted, calls come from the whole dose curve; as a rule, active = well fitted inhibition curve with a large enough effect; inconclusive = small, poorly fitted or top-dose-only effect, or another doubt; inactive = no such curve, though single readings can be large or run the other way.

SMILES	Pf growth 96h	Pf growth 48h	SARS PLP yeast	NS1 inh	CHX counter	Shiga inhibitor
CCSc1nsc(NC(=O)Nc2ccc(F)cc2F)n1	-18.8%	-1.3%	-3.0%	-44.3%	59.2*	87.1*
CC(C)(C)c1ccc(S(=O)(=O)Nc2ccc(Cc3ccncc3)cc2)cc1	u	u	-34.1%	4.1%	22.2*	56.2
CCN1CCN(c2ccc(NC(=O)c3ccc(Cl)c(S(=O)(=O)N4CCCC4)c3)cc2)CC1	u	10.4µM*	0.6%	x	x	x
CCc1ccc(NC(=O)CCNS(=O)(=O)c2cccc3nsnc23)cc1	x	-1.5%	-5.9%	-4.4%	-1.8	-18.1
Cc1ccccc1C(=O)NCC(=O)N1CCN(c2ccccn2)CC1	x	x	-6.2%	x	x	x
CCOC(=O)N1CCN(C(=O)C2CCN(C(=O)c3ccc([N+](=O)[O-])cc3)CC2)CC1	u	0.0%	-5.5%	-1.3%	-2.5	-2.2
Cc1oc2cc3oc(=O)c(CCC(=O)NCCCN4CCOCC4)c(C)c3cc2c1C	u	-16.4%	-7.2%	17.4%	+	26.5
COC(=O)c1ccc(/C=C/C(=O)O)cc1	83.6%	33.6%	-0.2%	-1.5%	-0.6	-0.7
CCn1cnc2c1c(=O)n(CC(=O)NN)c(=O)n2Cc1ccccc1	u	x	0.7%	9.9%	-1.8	-8.4
Cc1ccc(C)c(NS(=O)(=O)c2ccc(NC(=O)c3ccco3)cc2)c1	11.7µM*	10.4µM*	u	-9.5%	-2.0	13.3
CCN(CC)C(=O)N1CCc2ccccc21	u	-7.8%	-0.1%	1.9%	-0.8	21.1
CCOc1ccc(NC(=O)CCc2nnc3ccc(N4CCN(C)CC4)nn23)cc1	-20.0%	35.9%	4.1%	14.9%	-3.2	25.7
Cc1cc(NC(=O)/C=C/c2ccco2)ccc1NC(=O)c1ccccc1	33.1%	19.2%	-0.1%	u	28.6*	52.8*
Cc1ccc(C)c(OCC(=O)Nc2cc(C(=O)O)cc(C(=O)O)c2)c1	19.6%	u	1.1%	0.7%	-1.0	-9.1
CCOc1ccc(CCNc2ccc3nnc(-c4ccccc4)n3n2)cc1OCC	4.65µM*	u	3.0%	10.9%	-3.3	-19.3
CC(=O)c1cccc(NC(=O)CN2C(=O)COc3ccc(S(=O)(=O)N4CCOCC4)cc32)c1	11.7µM*	u	-2.2%	-1.4%	1.9	22.4
Cc1nc(-c2ccc(C(=O)NCCO)cc2)cs1	116.0%	177.0%	2.9%	x	37.3*	40.5
O=C(Nc1ccc(Br)cc1)C1CCN(C(=O)c2ccco2)CC1	13.0%	-8.8%	-4.5%	3.8%	3.2	39.5
O=C(NCCCn1ccnc1)c1nn2c(C(F)(F)F)cc(-c3ccc(Br)cc3)nc2c1Cl	2.94µM*	1.47µM*	-13.9%	u	3.9	15.4
COCCCNC(=O)CN1C(=O)COc2ccc(S(=O)(=O)N3CCOCC3)cc21	-14.7%	19.8%	-0.7%	3.4%	-2.0	11.3
CCc1ccccc1NC(=O)c1cc(=O)c2ccccc2o1	-0.7%	7.9%	-1.4%	-4.5%	12.7	17.5
O=C(NCCc1ccccc1)c1ccc2nc(N3CCOCC3)sc2c1	u	2.9%	-1.6%	-6.9%	11.8*	13.9
CC(C)(C)NC(=O)/C(=C\C=C\c1ccccc1)NC(=O)c1ccc([N+](=O)[O-])cc1	21.3%	u	-1.1%	0.9%	6.5	-16.0
CN(C)S(=O)(=O)c1cccc(NC(=S)N/N=C/c2ccco2)c1	u	3.7µM*	0.2%	11.7%	14.2*	25.1
COc1ccccc1/C=C/C=N/NC(=O)CCn1nnc2ccccc21	8.0%	14.8%	-2.4%	2.5%	-0.3	-8.4
SMILES	Pf growth 96h	Pf growth 48h	SARS PLP yeast	NS1 inh	CHX counter	Shiga inhibitor
Cc1cc(C(=O)N2CCN(C(c3ccccc3)c3ccccc3)CC2)on1	4.2%	x	-8.7%	-155.3%	-6.5	-2.5
CC(=O)c1cc2ccccc2oc1=O	-16.3%	8.1%	-1.4%	x	x	x
COc1ccc(NC(=O)COc2ccccc2Cl)cc1S(=O)(=O)N1CCCCC1	10.4µM*	11.7µM*	2.1%	x	x	x
Cc1ccc(C)c(OCC(=O)Nc2ccc3c(c2)OCO3)c1C	-23.5%	-28.9%	-8.2%	-15.9%	6.9	9.7
Cc1noc(C)c1COC(=O)c1ccc2c(c1)OCO2	7.38µM*	x	0.7%	-45.0%	1.9	-4.3
O=C1C[C@@H](c2ccccc2Cl)N1S(=O)(=O)c1ccccc1[N+](=O)[O-]	x	x	x	x	-10.6	2.0
CC(=C\C(=O)O)/C(=C/c1ccc(C)o1)C(=O)O	u	-4.6%	1.5%	11.4%	-1.2	1.6
CCOC(=O)C1CCCN(C(=O)CN2C(=O)NC(C)(c3ccc4ccccc4c3)C2=O)C1 (stereo not given)	6.9%	2.9%	-4.9%	x	x	x
CN(Cc1cn(C)c2ccccc12)C(=S)Nc1cc(F)cc(F)c1	-11.3%	11.7µM*	9.6%	-5.5%	-2.7	-5.0
Cc1cc(C(=O)CN2C(=O)NC(C)(c3cccc(Br)c3)C2=O)c(C)n1Cc1ccco1 (stereo not given)	10.3%	1.47µM*	1.1%	u	1.9	4.1
O=C(CN1CCN(S(=O)(=O)c2ccc(Br)s2)CC1)N1CCCCC1	u	-11.7%	7.0%	x	x	x
CC[C@@H](C)C(NC(=O)OC(C)(C)C)c1cn([C@@H](CCC(=O)OC(C)(C)C)C(=O)N2CCN(C(=O)OC(C)(C)C)CC2)nn1 (stereo not given in full)	u	u	0.1%	3.4%	-1.6	-7.0
COc1ccc(CCNC(=O)c2ccc3c(c2)OCCO3)cc1	202.8%	112.1%	-0.8%	x	35.4*	84.1*
Cc1cccc(CC2SC(N3CCN(c4ccccc4)CC3)=NC2=O)c1 (stereo not given)	u	-8.1%	7.2%	-16.8%	-0.8	-3.7
CCOC(=O)c1cc(-c2ccc(C)cc2)n(CCC(=O)N2CCN(c3ccccn3)CC2)c1C	u	u	2.2%	-55.6%	6.9	-9.9
COC(=O)[C@@]1(Cc2ccc(F)cc2)[C@H]2c3cc(C(=O)N(C)C)n(Cc4nc5ccccc5[nH]4)c3C[C@H]2CN1C(=O)c1ccccc1	3.7µM*	1.47µM*	13.5%	28.3%	10.0	5.5
O=C(N/N=C/c1ccc(OCc2ccc(F)cc2)cc1)c1ccccc1	-4.7%	1.17µM*	-8.0%	x	-5.9	-9.4
O=C(C1CCC(=O)N(C2CCCC2)C1)N1CCN(c2ccc(Cl)cc2)CC1 (stereo not given)	288.2%	u	11.2%	9.6%	1.8	-3.6
COc1ccc(-c2cc(C(=O)Nc3cc(C)on3)no2)cc1	u	31.4%	-0.2%	x	25.4	46.0
CCCN1C(=O)/C(=C\c2ccncc2)SC1=Nc1ccccc1	u	11.7µM*	-4.9%	-28.2%	-6.8	-13.3
OCCc1c[nH]c2ccc(OCc3ccccc3)cc12	-6.2%	0.0%	-2.4%	-24.4%	-3.5	17.6
COc1cc(O)oc1C=Nc1ccc(Cl)cc1Cl	64.5%	u	-7.4%	-51.2%	27.8*	35.3*
C=CC[C@]12CCc3ccccc3C1N(c1ccc(C(=O)OCC)cc1)C2=O (stereo not given in full)	u	13.1µM*	0.3%	x	x	x
CN1/C(=C\C=N\O)C(C)(C)c2ccccc21	-9.0%	15.6%	-4.7%	x	-1.9	50.3
